PINK1 modulator: modulators of PINK1 expression | AID 624263 | Potency, µM (doses to about 76.6 µM), for the others: top-dose activation (PINK1 increase), most hits filed as activators | PINK1 immunofluorescence, high-content cytometry, 24 h | 410,000 compounds, 0.2% hits; active = well fitted activation curve with a large enough effect; inconclusive = small, poorly fitted or top-dose-only effect; cell line not stated here; note: potency is the fitted concentration of half-maximal effect; % of control where 0% means no effect; nearly all actives have a fitted effect of over 65% in size
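Stable cell line treated 24 h with compounds at 5 concentrations (CCCP controls), then fixed and immunostained for PINK1 plus nuclear and cell stains; PINK1 immunofluorescence quantified by laser-scanning microplate cytometry.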
SW480 rerep: induces DNA re-replication in SW480 colon adenocarcinoma cells | SW480 DNA re-replication, Hoechst DNA content imaging, 48 h | Potency, µM (series often up to 46.1 µM), without a hit: at the highest dose re-replication activation, actives largely listed as activators | 340,000 compounds, 1.8% hits | AID 624297; note: potency is the fitted concentration of half-maximal effect; % of control where 0% means no effect; nearly all actives have a fitted effect of over 55% in size
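SW480 cells exposed to compounds for 48 hr at 37 C, 5% CO2, then Hoechst-stained 40 min. Nuclear DNA content imaged by fluorescence scanning (405 nm excitation, 500-530 nm emission); re-replication scored as increased high-intensity nuclei.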
MCF10A rereplic: DNA re-replication induction in MCF 10a cells | MCF 10A DNA re-replication, Hoechst nuclear intensity, 48 h | Potency, µM (highest dose often 46.1 µM), inactives show at the top dose activity, positive = re-replication, hits mostly activators | 350,000 compounds, 2.9% hits | AID 624296; note: potency is the fitted concentration of half-maximal effect; % of control where 0% means no effect; nearly all actives have a fitted effect of over 50% in size
IL1B secr inh: inhibitors of inflammasome signaling (IL-1 beta secretion) | THP-1 LPS/ATP IL-1B secretion, AlphaLISA, 16 h; stronger effect = lower value | activity change, % at 57.5 µM | 360,000 compounds, 4.7% hits | AID 743279; in the data active = activity change below about -50%; inconclusive = mostly about -30% to -49%; note: % is set by controls: 0 for no effect and ±100 for the full control effect
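Secreted IL-1B measured by AlphaLISA bead assay after 16 h compound exposure of THP-1 cells; compounds (final up to 57.5 uM) added 1 h before LPS (250 ng/mL) and ATP (1.25 mM) stimulation; lower signal means less secretion.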
ATXN2 expr inh: ATXN2 expression inhibition. HEK-293 ATXN2-luciferase reporter, luminescence, 24 h. Potency, µM (series often up to 57 µM), for inactives: top-dose activity change, negative = inhibition, usual class: inhibitors. 360,000 compounds, 0.72% hits; note: potency is the fitted concentration of half-maximal effect; % is set by controls: 0 for no effect and ±100 for the full control effect; nearly all actives have a fitted effect of over 55% in size
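ATXN2-luciferase reporter cells (luciferase flanked by upstream and downstream ATXN2 gene portions) were treated 24 h at 37 °C with compounds at up to 57 uM. SteadyGlo luminescence gave expression; GF-AFC fluorescence gave viability.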
ATXN viability: cell viability loss in ATXN counter-screen; S2 cells (HEK-293 line with an ATXN2-luciferase reporter) viability, CellTiter-Fluor protease fluorescence, 24 h; Potency, µM (series often up to 56.7 µM), most hits filed as cytotoxic; 400,000 compounds, 0.49% hits; AID 651635; note: potency is the fitted concentration of half-maximal effect; nearly all actives have a fitted effect of over 40% in size
Starred values were filed as active, the others as inactive; i = inactive; ? = inconclusive; . = no result shown; ! = a repeat was not active; [ ] = another dose, or the depositor's remark. The list is not random: actives were taken first. Their share in the collection is about 7.1%. Unless noted, calls come from the whole dose curve; as a rule, active = well fitted curve in the direction sought with a large enough effect; inconclusive = small, poorly fitted or top-dose-only effect, or another doubt; inactive = no such curve, though single readings can be large; an effect the other way counts as inactive or inconclusive.

SMILES	PINK1 modulator	SW480 rerep	MCF10A rereplic	IL1B secr inh	ATXN2 expr inh	ATXN viability
O=c1oc2ccccc2n1CSC1=NCCS1	2%	?	?	-107*	30%	i
COc1cc2c(cc1OC)[C@@]13CCN4CC5=CCOC6CC(=O)N2C1[C@H]6[C@@H]5C[C@@H]43 (stereo not given in full)	.	4%	-4%	.	.	.
CC(=O)Nc1ccccc1C(=O)OCc1cccc(F)c1	3%	-5%	10%	43	45%	?
COc1cccc(NC(=O)C2CCN(c3nnc(C)c4c(C)n(-c5ccccc5)nc34)CC2)c1	-1%	.	.	.	?	?
CCC(=NCCC(c1ccccc1)c1ccccc1)c1c(O)n(C)c(=O)n(C)c1=O	6%	-3%	8.2µM*	15	-24%	i
CCN1CCC[C@@H](OC(=O)C(c2ccccc2)c2ccccc2)C1	.	-9%[20.6 µM]	-5%[20.6 µM]	.	.	.
Clc1cccc(Cl)c1Cn1nnc(N2CCCC2)n1	0%	-135%	0%	36	32%	i
C/C=C(/C)C(=O)OC1CC[C@]2(C)C3CCC4[C@]5(O)CC(O)[C@]6(O)C(CN7CC(C)CCC7[C@]6(C)O)[C@]5(O)C[C@@]42O[C@]13O (stereo not given in full)	-1%	.	.	.	.	.
N#CC1=C(N)Oc2c(c(=O)oc3ccccc23)C1c1cccnc1 (stereo not given)	3%	6%	8%	6	103%	i
CCOC(=O)N1CCN(C(=O)C(CC(C)C)NS(=O)(=O)c2ccc3c(c2)oc(=O)n3C)CC1 (stereo not given)	1%[38.3 µM]	-5%	?	-9	-7%	i
O=C(COc1ccc(Cl)cc1)N(c1ccc(Cl)cc1)C1CN2CCC1CC2 (stereo not given)	-4%	0%	0%	-95*	-26%	?
NCC[C@H](O)C(=O)N[C@@H]1C[C@H](N)[C@@H](O[C@H]2O[C@H](CN)[C@@H](O)[C@H](O)[C@H]2N)[C@H](O[C@@H]2O[C@H](CO)[C@@H](O)[C@H]2O)[C@H]1O	.	.	.	.	.	i
CN1C(=O)C(=Cc2sc(=O)n(-c3ccccc3)c2N(C)C)C(=O)N(C)C1=O	10%	28%	18µM*	-97*	?	?
COc1ccccc1CC(=O)Nc1ccc2c(c1)OC1(CCCC1)O2	?	?	0%	-74*	2%	i
C[C@]12CCC(=O)C=C1CCc1ccc(O)cc12	-1%	.	.	.	.	.
CCCOc1ccc(C(=O)Nc2ccc(-c3cc4ccccc4oc3=O)c(C)c2)cc1	0%	.	.	.	?	?
CNc1ccc2nc3ccccc3[n+](C)c2c1	6%	?	1%	0	.	10µM*
CC(C)N(CC[C@@](C(N)=O)(c1ccccc1)c1ccccn1)C(C)C	.	-3%	-5%	.	.	.
CCCCCCCCn1sccc1=O	0%	10µM*	21µM*	-107*	25µM*	.
C[C@H]1CNC(=O)c2c(C(=O)Nc3ccc(CNC(=O)OC(C)(C)C)cc3)ncn21	0%	.	.	-13	?	?
CCOCCSc1nc2c(c(-c3cccs3)c1C#N)CC/C2=C/c1cccs1	11%	?	?	15	0%	.
CN1[C@H]2CC[C@@H]1[C@@H](C(=O)O)[C@@H](OC(=O)c1ccccc1)C2	.	.	.	.	.	i
CCOC(=O)C1(c2ccccc2)CCN(CCC(=O)Nc2cccc(Br)c2)CC1	-1%	-451%	?	-101*	?	?
C=C1C(=O)O[C@H]2[C@H]1[C@H](OC(=O)CC(=O)O[C@@H]1C[C@@H](C)[C@@H]3C=CC(=O)[C@@]3(C)[C@H]3OC(=O)C(=C)[C@H]13)C[C@@H](C)[C@H]1C=CC(=O)[C@]12C	28%	2%	2.3µM*	-105*	?	?
CN1CCC2(CC1)c1ccccc1-c1ccccc12	-2%	-2%	13%	-67*	-23%	i
SMILES	PINK1 modulator	SW480 rerep	MCF10A rereplic	IL1B secr inh	ATXN2 expr inh	ATXN viability
CC(C)CC(N)c1csc(NC(=O)Nc2ccccc2-c2ccccc2)n1 (stereo not given)	0%	.	.	?	-27%	25µM*
C[C@H](CO)N1C[C@H](C)[C@H](CN(C)S(=O)(=O)c2ccc(Cl)cc2)OCc2ccccc2-c2c(n(C)c3ccccc23)C1=O	1%	.	.	-15	?	?
COc1ccc(CCNC(C)CCc2ccc(OC)cc2)cc1 (stereo not given)	.	?	-13%	-64*	-24%	i
CC(C)CCON=O	.	4%	0%	.	.	.
O=C1NC(=O)C(=Cc2ccc(Sc3ccccc3)o2)C(=O)N1	1%	?	?	-100*	?	?
CCC(C(=O)O)C1CCC(C)C(C(C)C(O)C(C)C(=O)C(CC)C2OC3(C=CC(O)[C@@]4(CC[C@](C)(C5CC[C@@](O)(CC)C(C)O5)O4)O3)C(C)CC2C)O1 (stereo not given in full)	.	?	?	.	7.7µM*	.
COc1ccc(NC(=O)N2CCC3(CC2)OCCO3)cc1	-1%	-1%	0%	2	28%	i
CCOC(=O)c1c(NS(=O)(=O)c2ccccc2)n(CCCOC)c2nc3ccccc3nc12	-1%	?	13%	-96*	-12%	.
CC[C@@H]1[C@@H](C)O[C@@](O)([C@@H](C)[C@H](O)[C@H](C)[C@H]2OC(=O)C=CC=C[C@@H](C)[C@@H]([C@@H](C)[C@@H](O)[C@H](C)[C@@]3(O)C[C@H](O[C@H]4C[C@H](O)[C@H](O)[C@H](C)O4)[C@H](CC)[C@@H](C)O3)OC(=O)C=CC=C[C@@H]2C)C[C@H]1O[C@H]1C[C@H](O)[C@H](O)[C@H](C)O1	.	.	.	.	0.97µM*	.
C#CCOC(C(=O)OCCN(C)C)(c1ccccc1)c1ccccc1	.	5%	7%	.	19%	i
CCOC(=O)[C@]12Cc3cc(C)ccc3[C@H]1N(Cc1ccccc1)C(=O)c1cc(OC)ccc12	-1%	.	.	-96*	?	32µM*
O=C(C1CC(c2ccc(F)cc2)=NO1)N1CCC2(CC1)OCCO2 (stereo not given)	2%	-3%	7%	-13	14%	i
C=C1C(=O)[C@@]23C[C@H]4[C@@H]5[C@@]6(C)CCC[C@@]57[C@@H]2[C@@H](O)[C@@H]1C[C@H]3[C@H]7N4C6	-1%	?	15µM*	-108*	?	7.9µM*
O=C(C1CC(c2ccc(Cl)c(Cl)c2)=NO1)N1CCC2(CC1)OCCO2 (stereo not given)	3%[38.3 µM]	-17%	21%	-71*	47%	i
CCn1c(C)[n+](CC(O)COCC2CC=CCC2)c2ccccc21 (stereo not given)	?	-5%	?	-13	4%	i
C=CC[N+]1(C)CCC23c4c5ccc(O)c4O[C@H]2C(=O)CC[C@@]3(O)C1C5 (stereo not given in full)	.	10%	0%	.	.	.
Oc1ccccc1-[n+]1c(-c2ccccc2)cc(-c2ccccc2)cc1-c1ccccc1	.	-4%	-7%	?	?	?

Source: PubChem
